High-throughput results as filed in PubChem.
GALK inhibitor: blocks human galactokinase activity; P51570; Purified GALK, Kinase-Glo residual ATP luminescence; Potency, µM (series often up to 57.5 µM), inactives show top-dose activity change, negative = inhibition, most hits filed as inhibitors; hit rate 0.007% among 270,000; AID 1868; note: potency is the fitted concentration of half-maximal effect
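Quantitative HTS: GALK 5 nM, ATP 35 uM, galactose 100 uM, 1 h room temperature, then luciferase-based ATP detection.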
Coupling enz: inhibits coupling enzyme system, counter-screen for aldolase hits; coupling enzyme system counterscreen, AmpLite Red fluorescence; activity change, negative = inhibition, % at 58.2 µM, hits read low; hit rate 0.67% among 290,000; in the data active = activity change below about -30%
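Compounds tested against the coupling enzymes alone at 57.5 uM final; readout was AmpLite Red fluorescence (525/598 nm) after 20 min at RT.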
RORg inh: ROR gamma (mouse) transcription inhibition. P51450. Drosophila S2 Gal4-RORgamma UAS-luciferase reporter, 20 h. Potency, µM (doses to about 53.6 µM), without a hit: at the top dose activity change, negative = inhibition, actives largely listed as inhibitors. hit rate 5.4% among 310,000; note: potency is the fitted concentration of half-maximal effect; nearly all actives have a fitted effect of over 60% in size
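Read-out: Photinus luciferase luminescence; inhibitors lower reporter signal. Insect Schneider cells with Gal4-ROR gamma fusion under metallothionein promoter, UAS reporter; 700 uM final copper sulfate induction, 20 hr, ambient temperature.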
TrxR1 substrate: is turned over as a substrate by rat TrxR1; Potency, µM (highest dose often 114 µM), for inactives: top-dose activity change, negative = substrate turnover; O89049; hit rate 0.01% among 390,000; purified TrxR1 substrate turnover, NADPH consumption readout; AID 588456; note: potency is the fitted concentration of half-maximal effect; nearly all actives have a fitted effect of over 50% in size
Target sequence (O89049 whole entry, looked up): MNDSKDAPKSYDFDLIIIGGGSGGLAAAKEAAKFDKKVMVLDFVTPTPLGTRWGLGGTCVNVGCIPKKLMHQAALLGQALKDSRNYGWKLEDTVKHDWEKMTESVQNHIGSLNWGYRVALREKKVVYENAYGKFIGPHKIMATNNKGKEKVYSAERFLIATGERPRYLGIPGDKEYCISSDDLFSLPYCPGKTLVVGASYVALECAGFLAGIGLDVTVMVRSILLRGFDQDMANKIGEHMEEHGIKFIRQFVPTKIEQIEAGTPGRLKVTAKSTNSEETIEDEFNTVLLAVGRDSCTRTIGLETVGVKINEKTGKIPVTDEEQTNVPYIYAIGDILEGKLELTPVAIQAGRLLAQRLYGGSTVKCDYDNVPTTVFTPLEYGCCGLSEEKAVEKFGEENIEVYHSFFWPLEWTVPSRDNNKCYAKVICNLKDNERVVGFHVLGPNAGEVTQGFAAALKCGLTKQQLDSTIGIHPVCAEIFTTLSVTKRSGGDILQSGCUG
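Rat TrxR1, dispensed at 90 nM, was prereduced with 400 uM NADPH (final) for 5 min at ~22 deg C, then incubated with compound 15 min before 400 uM selenite. A first-read NADPH fluorescence drop versus no-compound background flagged substrates.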
Gal4-VP16 FLuc: inhibits Gal4-VP16 luciferase reporter, ROR gamma counter-screen | Drosophila S2 Gal4-VP16 UAS-luciferase, luminescence, 20 h | hit rate 3.5% among 310,000 | Potency, µM (highest dose often 53.6 µM), for inactives: at the highest dose activity, negative = inhibition, most hits filed as inhibitors | AID 2546;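 note: Gal4-VP16 expression switched on by copper sulfate through the metallothionein promoter; potency is the fitted concentration of half-maximal effect; nearly all actives have a fitted effect of over 50% in size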
TrxR1 inh: blocks rat thioredoxin reductase 1 | O89049 | recombinant rTrxR1, NADPH fluorescence consumption, selenite substrate | Potency, µM (series often up to 114 µM), for inactives: at the highest dose activity change, negative = inhibition, most hits filed as inhibitors | hit rate 1% among 390,000 | AID 588453; note: potency is the fitted concentration of half-maximal effect; nearly all actives have a fitted effect of over 65% in size
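Rat TrxR1 (90 nM in the dispensed reagent) was pre-reduced with 400 uM NADPH for 5 min at room temperature, then incubated with compound for 15 min. After 400 uM selenite was added, NADPH fluorescence (Ex 340/Em 450 nm) was followed for 8 min.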
The depositor's hits bear a star; ? = inconclusive; · = not tested or not shown; [ ] = remark or other dose. Sampled rows, rich in hits. Any-hit rate of the full collection: about 5.9%. Unless noted, calls come from the whole dose curve; as a rule, active = well fitted curve in the direction sought with a large enough effect; inconclusive = small, poorly fitted or top-dose-only effect, or another doubt; inactive = no such curve, though single readings can be large; an effect the other way counts as inactive or inconclusive. % is set by controls: 0 for no effect and ±100 for the full control effect.

SMILES | GALK inhibitor | Coupling enz | RORg inh | TrxR1 substrate | Gal4-VP16 FLuc | TrxR1 inh
O=C(COC(=O)c1ccc(Cl)c([N+](=O)[O-])c1)NC1CCCC1 | -1% | 1 | 14% | 5% | -4% | 6%
COc1cccc(/C=N/NC(=O)CC(C)O)c1OC/C=C/c1ccccc1 (stereo not drawn) | -5% | 2 | 11µM* | -5% | 16µM* | -13%
CCN(C(=O)CCN1C(=O)S/C(=C\c2ccccc2)C1=O)C1CCS(=O)(=O)C1 (stereo not drawn) | 0% | 2 | ? | -8% | ? | -5%
CC(=O)N1CC(=O)N=C1SCC(=O)Nc1nc(-c2ccccc2)c(-c2ccccc2)s1 | -4% | 5 | 7.1µM* | 5% | 7.9µM* | 9%
Cc1nnc(NC(=O)c2ccccc2)s1 | · | · | · | -3% | · | 7%
c1ccc(-c2csc3ncnc(NCC4COc5ccccc5O4)c23)cc1 (stereo not drawn) | 0% | 1 | 7.1µM* | 7% | 0.89µM* | 9%
COc1ccccc1OC(C)C(=O)N1CCC(c2nc3ccccc3s2)CC1 (stereo not drawn) | · | · | · | -1% | · | 13%
CCOC(=O)c1ccc(NC(=O)C(=O)NCCc2ccc(OC)cc2)cc1 | 2% | 1 | 0% | 1% | 3% | 26%
Cc1cc(-c2nnc(SCC(=O)Nc3nc(-c4ccccc4)cs3)o2)no1 | 0% | -1 | 14µM* | 8% | -10% | 29%
S=C(Nc1ccccc1Oc1ccccc1)Nc1cccc(Cl)c1Cl | -3% | -2 | 13µM* | -6% | ? | -12%
COc1ccccc1-c1cn[nH]c1-c1ccc(OCc2ccc(F)cc2)cc1O | 3% | 0 | 7.9µM* | 5%[57.1 µM] | ? | 27%[57.1 µM]
CCC(C)(C)C1CCC(=NNC(=S)Nc2ccccc2)CC1 (stereo not drawn) | 1% | 2 | 11µM* | -6%[57.1 µM] | ? | -16%[57.1 µM]
CC(=O)Oc1cc2c(C(C)=O)coc2c2ccccc12 | -2% | -1 | 27% | -1% | -2% | -6%
N#Cc1c(-c2ccc(Br)cc2)nc2n(c1=O)CCCS2 | 1% | 5 | 11% | -7% | 10% | -4%
CCOC(=O)CC(NC(=O)c1cc2c(=O)n3cccc(C)c3nc2s1)c1ccc(OCC(C)C)c(OC)c1 (stereo not drawn) | · | · | · | 15% | · | -2%
O=C(ONC1=NCCCCC1)c1cccc([N+](=O)[O-])c1 | -3% | 1 | 7.1µM* | 12%[57.1 µM] | -27% | 20%[57.1 µM]
O=Cc1cnc(N2CCCCC2)s1 | 7% | -1 | 14% | -9% | 4% | -34%
O=C(N/N=C/c1cc([N+](=O)[O-])ccc1O)NC12CC3CC(CC(C3)C1)C2 | · | 1 | 3.5µM* | -8% | ? | -9%
Cc1cc(C)c(S(=O)(=O)c2ccc(F)cc2C)c(Cl)n1 | -1% | -8 | 15% | 0%[2.29 µM] | 6% | -1%[2.29 µM]
CCSc1nc2ccccc2[nH]1 | 0% | 1 | 18% | 1%[57.1 µM] | -6% | -3%
Oc1ccccc1Nc1nc(-c2ccccc2O)nc2ccccc12 | -1% | 0 | 0% | 5% | -7% | 11%
N#Cc1ccc(C(=O)NC(=S)NC2CCCCC2)cc1 | · | · | · | -1% | · | -15%
COc1ccc(-c2nc(=S)c3ccc4ccccc4c3[nH]2)cc1 | 1% | 0 | 5.6µM* | 7%[57.1 µM] | ? | 18%[57.1 µM]
COc1ccc(/C=C2\CN(Cc3ccccc3)C/C(=C\c3ccc(OC)c(O)c3)C2=O)cc1O | -8% | -6 | 16µM* | -3% | ? | -16%
CC(CCc1ccccc1)NC(=O)C(=O)Nc1ccccc1 (stereo not drawn) | 0% | 3 | 24% | -11% | -1% | -12%
COC(=O)CC1C(=O)NCCN1C(=O)CSc1nnnn1-c1ccc(Cl)cc1 (stereo not drawn) | 1% | 4 | 15% | -8% | -15%[10 µM] | 16%[57.1 µM]
CN1CCN(c2ccc(NC(=S)NC(=O)c3cccc4c(Cl)cccc34)cc2)CC1 | 6% | -2 | ? | 1% | -13% | -6%
CNC1=C(N(C(C)=O)c2ccc(Br)cc2)C(=O)c2ccccc2C1=O | · | -56* | 5.6µM* | -6%[11.4 µM] | 13µM* | 0%[11.4 µM]
